# Screen size: about 190,000 compounds; about 270 (0.14%) were called active. Another 2% or so got no clear call; they are omitted. The sample holds actives, similar compounds and a random draw of the others, so the mix is not that of the screen.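 The calls were made as follows: active = GTP binding activity at least 20% away from the 100% baseline, either lowered as inhibitor or raised as activator; inconclusive = flagged as likely green fluorescent, judged across all proteins in the well; inactive = the rest.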
# Target: GTPase HRas (Homo sapiens) (UniProt P01112)
# Sequence (P01112 whole entry, looked up): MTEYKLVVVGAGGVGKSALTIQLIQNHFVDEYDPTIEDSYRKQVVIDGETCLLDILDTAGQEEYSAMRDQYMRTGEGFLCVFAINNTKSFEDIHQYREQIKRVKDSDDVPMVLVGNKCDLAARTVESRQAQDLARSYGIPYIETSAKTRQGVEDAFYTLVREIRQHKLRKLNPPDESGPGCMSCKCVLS
# Test: modulators of GTP binding to HRas wildtype, primary screen, biochemical, bead-based flow cytometry, multiplex (AID 759);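 also: 0% = unlabeled GTP competition control and 100% = no-compound control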
# Conditions: GST-Ras wt beads, Bodipy-FL-GTP binding, at 10 µM, actives lie on both sides
row,Compound,GTP binding activity
1,CCC(C)NC(=O)Cn1nc(C(F)(F)F)c2c1CCC2 (configuration not stated),100% (inactive)
2,Cc1ccccc1C(=O)Nc1ccc(N2CCCCCC2)cc1,96% (inactive)
3,CC1Cc2ccccc2N1C1=CC(=O)CC(C)(C)C1 (configuration not stated),99% (inactive)
4,Cc1cc(OC(=O)c2ccccc2Cl)ccc1N1C(=O)CCC1=O,97% (inactive)
5,COc1ccc(O)c(C(=O)c2cnc3c(c2)c(-c2ccc(F)cc2)c(C#N)c(=O)n3C)c1,95% (inactive)
6,CC(=O)N(CN1C(=O)C2C3C=CC(C3)C2C1=O)c1cccc(Cl)c1 (configuration not stated),93% (inactive)
7,COc1ccc(/C=C(\C#N)C(=O)ONC2=NCCCCC2)cc1,97% (inactive)
8,O=C(c1ccncc1)c1ccc([N+](=O)[O-])cc1,94% (inactive)
9,COc1cc(N/C=C2\CC(=O)NC(C)=C2C#N)cc(OC)c1OC,102% (inactive)
10,C=C(C)CNC(=S)N/N=C/c1ccccc1OCC(=O)O,95% (inactive)
11,CC/C(Cc1ccccc1)=N/NC(=O)CCn1nnc2ccccc21,101% (inactive)
12,O=C(NCc1nnc(SCC(=O)N2CCC(Cc3ccccc3)CC2)o1)c1ccco1,98% (inactive)
13,COc1ccccc1NC(=O)COC(=O)Cc1ccc(S(=O)(=O)N2CCCCC2)s1,98% (inactive)
14,COc1ccc(N2CCN(CCCNC(=O)C3CCN(S(=O)(=O)N4CCOCC4)CC3)CC2)cc1,96% (inactive)
15,Cc1ccc(NC(=S)NC(=O)c2ccc(-c3ccccc3)cc2)c(C)c1,100% (inactive)
16,O=C(NC(=S)Nc1ccc(S(=O)(=O)N2CCOCC2)cc1)c1ccccc1[N+](=O)[O-],95% (inactive)
17,CCOC(=O)c1ccc(Nc2cc(C)nc3nc(C)nn23)cc1,98% (inactive)
18,C=CCOCCN(C)C1=NS(=O)(=O)c2ccccc21,100% (inactive)
19,CCOC(=O)c1ccc(N/C(=N/S(=O)(=O)c2ccccc2)c2ccccc2)cc1,97% (inactive)
20,COc1ccccc1CC(NC(C)=O)C(=O)NC1CCN(C(=O)Nc2ccccc2Cl)CC1 (configuration not stated),101% (inactive)
21,Cc1cccc(NC(=O)CSc2nc3[nH]ncc3c(=O)[nH]2)c1,97% (inactive)
22,COC(=O)c1ccc(NC(=O)c2cc(Cl)ccc2OC)cc1,96% (inactive)
23,CC(=O)NC1C(OCc2ccccc2)OC(COC(C)=O)C(OC(C)=O)C1OC(C)=O (configuration not stated),102% (inactive)

row,Compound,GTP binding activity
1,Cc1cc(/C=N/NC(N)=O)c(C)n1C1CCCCC1,100% (inactive)
2,COc1ccc(NC(=O)COC(=O)c2ccncc2)c(OC)c1,97% (inactive)
3,N#CC1=C(N)Oc2[nH]c(=S)[nH]c(=O)c2C12C(=O)Nc1ccccc12 (configuration not stated),96% (inactive)
4,O=C(Nc1ccc(N2CCN(C(=O)C3CC3)CC2)cc1)c1cccs1,95% (inactive)
5,NS(=O)(=O)c1ccc(NC(=S)NNC(=O)c2cccs2)cc1,97% (inactive)
6,O=C(O)/C=C/c1cn(-c2ccccc2)nc1-c1cccs1,92% (inactive)
7,COc1cc(/C=C2/C(=O)ON=C2C)ccc1OCc1cccc(F)c1,91% (inactive)
8,CCCSc1nc2[nH]ncc2c(=O)[nH]1,101% (inactive)
9,Cc1c(Cc2ccccc2)c(=O)oc2cc(OCC(N)=O)ccc12,93% (inactive)
10,CN1CCN(C(=O)N2c3ccccc3CCc3ccccc32)CC1,102% (inactive)
11,O=C(N/N=C/c1ccc([N+](=O)[O-])o1)c1cccc(S(=O)(=O)N2CCOCC2)c1,96% (inactive)
12,O=C(COC(=O)c1cnccn1)Nc1cccc2ccccc12,96% (inactive)
13,Cc1cccc(-n2c(Cc3cc(=O)[nH]c(=O)[nH]3)nnc2SCC(=O)Nc2cccc(C(F)(F)F)c2)c1,102% (inactive)
14,O=C(Nc1ccc(N2CCOCC2)cc1)c1ccc2c(c1)OCO2,99% (inactive)
15,CC(=O)Nc1ccc(S(=O)(=O)Oc2ccc(/C=N/N=C3/NC(=O)C(CC(=O)O)S3)cc2)cc1 (configuration not stated),92% (inactive)
16,CCC(=O)/C(=C(/O)c1ccccc1)c1nc2ccccc2[nH]1,98% (inactive)
17,COc1ccc(NC(=O)c2c(SC)nsc2SC)cc1,101% (inactive)
18,O=C(CCN1C(=O)c2ccncc2C1=O)Nc1cc(F)ccc1F,92% (inactive)
19,Cc1cc2nc(C(F)(F)F)cc(-c3cccs3)n2n1,90% (inactive)
20,S=c1ccc2ccccc2[nH]1,98% (inactive)
21,NNC(=O)c1cnn(-c2ccccc2)c1C(F)(F)F,98% (inactive)
22,O=C(Nc1ccccc1F)c1ccccc1-c1ccccc1,76% (active)
23,O=C(CN1CCN(S(=O)(=O)/C=C/c2ccccc2)CC1)Nc1ccc(N2CCOCC2)cc1,99% (inactive)

row,Compound,GTP binding activity
1,S=C(Cc1ccc(Cl)cc1)N1CCOCC1,94% (inactive)
2,O=C(Nc1ccccc1C(=O)N1CCOCC1)c1ccc(CSc2ccccc2)cc1,100% (inactive)
3,CCc1ccc(Nc2nnc(SCC(=O)c3ccc4c(c3)NC(=O)CO4)s2)cc1,99% (inactive)
4,O=C(C1CCN(S(=O)(=O)c2ccc(Br)s2)CC1)N1CCN(C2CCCCC2)CC1,95% (inactive)
5,Cc1cc(C)nc(NNC2=CC(=O)CC(C)(C)C2)n1,99% (inactive)
6,COc1ccc(OCC(=O)NNC(=O)c2cccc(C)c2)cc1,97% (inactive)
7,O=S(=O)(NCc1ccccc1)c1ccc(S(=O)(=O)N2CCCC2)cc1,101% (inactive)
8,CCSc1sc(CC)cc1C=O,97% (inactive)
9,COc1ccc(S(=O)(=O)Nc2cccnc2)c(Cl)c1Cl,93% (inactive)
10,Cc1sc2c(c1C)c(=O)n(-c1ccccc1)c(=O)n2CC(=O)NCC1CCCO1 (configuration not stated),98% (inactive)
11,COC(=O)c1cccnc1NC(=S)NC(C)C,95% (inactive)
12,Cc1nn(CC#N)c(=O)n1N(C)c1ncc(C(F)(F)F)cc1Cl,99% (inactive)
13,O=C(O)c1ccc2c3c(cccc13)C(=O)N(OS(=O)(=O)c1ccccc1)C2=O,84% (inactive)
14,COc1ccc(/C=N/Nc2ncnc3sc4c(c23)CCCC4)cc1O,71% (active)
15,O=C(Nc1ccccc1F)c1ccccc1-c1ccc(C(F)(F)F)cc1,104% (inactive)
16,Cc1ccc(Nc2c(F)c(F)c(F)c(F)c2C(=O)O)c(C)c1,124% [activator] (active)
17,Cc1ccc(NC(=O)c2oc3ccccc3c2C)c([N+](=O)[O-])c1,101% (inactive)
18,Cc1cc(C)cc(NC(=O)N2CCCCCCC2)c1,100% (inactive)
19,Nc1ccc(Cl)c(S(=O)(=O)Nc2ccccc2Cl)c1,98% (inactive)
20,O=S(=O)(Nc1ncccn1)c1ccc(NS(=O)(=O)c2cccc(Cl)c2Cl)cc1,96% (inactive)
21,Cc1cccc(C(=O)Nc2ccc3c(c2)C(=O)N(CC(C)C)C3=O)c1,96% (inactive)
22,Nn1c(SCC(=O)Nc2nccs2)nncc1=O,96% (inactive)
23,COc1cc(C(=O)N2C(=O)c3cccc(N)c3C2=O)cc(OC)c1OC,95% (inactive)

row,Compound,GTP binding activity
1,CC(C)OCCCNC(=S)N1CCC(C(=O)c2ccc3c(c2)OCCO3)CC1,95% (inactive)
2,CC(C)(C)C(=O)N(Cc1ccccc1)c1ccccn1,95% (inactive)
3,CCOc1ccc(NS(=O)(=O)c2cc(C)c(C)cc2C)cc1,98% (inactive)
4,C=CCN1C2CCCC1CC(NC(=S)Nc1cccc(OC)c1)C2 (configuration not stated),99% (inactive)
5,COc1cc(C(=O)Nc2cc(C(F)(F)F)ccc2-n2cncn2)cc(OC)c1OC,96% (inactive)
6,Nc1ccc(S(=O)(=O)Nc2nccc(/C=C/c3ccc(Br)s3)n2)cc1,91% (inactive)
7,CSc1ccc(/C=N\NC(=O)CC(=O)NC(C)C)cc1,94% (inactive)
8,Cc1noc(C)c1COc1cccc(C(=O)Nc2cccnc2)c1,97% (inactive)
9,CCc1ccc(NC(=O)C(=O)N/N=C(\C)CC(=O)NCCOC)cc1,96% (inactive)
10,Cc1cccc(C)c1N1CCN(S(=O)(=O)N2CCCCC2)CC1,96% (inactive)
11,Oc1cccc2ccc(/C=C/c3ccc(Br)s3)nc12,100% (inactive)
12,Cc1nn(C)c(C)c1CN(C(=O)CCc1nnc(Cc2c[nH]c3ccccc23)o1)C(C)C,95% (inactive)
13,CC(C)(O)C#Cc1ncc(C(F)(F)F)cc1Cl,98% (inactive)
14,COc1cccc(OC)c1C(=O)NC(=S)NCc1ccco1,95% (inactive)
15,COC(=O)c1ccc(/C=N/OCC(=O)Nc2cc(F)ccc2F)cc1,95% (inactive)
16,CCCCn1c(N)c(N(CC)C(=O)/C=C/c2ccco2)c(=O)[nH]c1=O,99% (inactive)
17,CCNC(=O)CC1C(=O)N(c2ccc(OC)cc2)C(=S)N1CCc1ccncc1 (configuration not stated),98% (inactive)
18,O=C(Nc1ccc(Br)cn1)c1ccc([N+](=O)[O-])o1,98% (inactive)
19,O=C1CC(c2c(F)cccc2Cl)C(n2cncn2)C(O)=C1C1NCCc2ccccc21 (configuration not stated),94% (inactive)
20,CCCCNC(=O)Nc1c(C)cc(SC#N)cc1C,95% (inactive)
21,CSc1ncccc1C(=O)OCc1ccc(Br)cc1,96% (inactive)
22,CC(C)N(C)C(=O)CCc1nnc(CCc2c[nH]c3ccccc23)o1,93% (inactive)
23,CNC(=S)NNC(=O)c1cccn(Cc2ccccc2)c1=O,97% (inactive)

row,Compound,GTP binding activity
1,CCC(C)NC(=O)/C=C/c1ccc(S(=O)(=O)NCc2ccco2)cc1 (configuration not stated),99% (inactive)
2,CC(=O)Nc1ccc(NC(=O)COc2ccc(S(=O)(=O)NC(C)c3ccccc3)cc2)cc1 (configuration not stated),114% (inactive)
3,CCc1nnc(NC(=O)CSc2nc(SC)ns2)s1,99% (inactive)
4,COc1c(C)cc(C(=O)C2CCCN(S(=O)(=O)c3c(C)noc3C)C2)cc1C (configuration not stated),96% (inactive)
5,CC(=O)c1sc(NC(=O)C2=NN(c3ccccc3)C(=O)CC2)nc1C,98% (inactive)
6,O=C(/C=C\c1cn(-c2ccccc2)nc1-c1cccs1)N1CCOCC1,103% (inactive)
7,CNC(=O)C(=O)N/N=C/c1ccccn1,95% (inactive)
8,COC(=O)c1nc(NC(=O)c2ccc(F)cc2)n[nH]1,98% (inactive)
9,COc1c(F)c(F)c(C(=O)O)c(Nc2ccccc2C)c1F,98% (inactive)
10,CCOC(=O)c1nc(Nc2ccc(C(=O)OC)cc2)c2ccccc2n1,77% (active)
11,Nc1nnc(SCn2nnc3ccccc3c2=O)s1,95% (inactive)
12,Cc1cccc(NC(=S)Nc2ccc(Cl)c(Cl)c2)c1,95% (inactive)
13,CCOc1cc(NC(=S)NCc2ccco2)c(OCC)cc1NC(=O)c1ccco1,98% (inactive)
14,COCCCNC(=S)N1CCCC(c2nc3cc(C)c(C)cc3[nH]2)C1 (configuration not stated),95% (inactive)
15,CC(=O)C1(C)N(O)C(C)(C)C(c2cccs2)=[N+]1[O-] (configuration not stated),98% (inactive)
16,O=C(Nc1ccc(-c2ccc3nncn3n2)cc1)C1CCCCC1,99% (inactive)
17,O=C(NCc1ccc(F)cc1)C(c1ccccc1)N(C(=O)c1csnn1)C1CC1 (configuration not stated),95% (inactive)
18,c1csc(-c2nnc(COc3ccc4c(c3)OCO4)o2)c1,96% (inactive)
19,CCC(=O)OCCNc1nc(-c2ccccc2)nc2ccccc12,98% (inactive)
20,CCOCCCNCc1ccc(OCc2ccc(F)cc2)c(OC)c1,97% (inactive)
